Test results taken from PubChem BioAssay AID2653 (National Center for Advancing Translational Sciences (NCATS), 2010).
Results filed as inconclusive are left out. The source made the active and inactive calls. Calls follow the shape of the dose curve; as a rule, active = well fitted curve in the direction sought with a large enough effect; inconclusive = small, poorly fitted or top-dose-only effect, or another doubt; inactive = no such curve, though single readings can be large or run the other way.

Assay: Secondary Assay for Activators of Human Pyruvate Kinase M2 isoform - Cell Titer Glo Cytotoxicity for Probe SAR
Conditions: HeLa viability, CellTiter-Glo ATP luminescence, 24 h; series mostly up to 58.2 µM
Protocol: NIH Chemical Genomics Center [NCGC]
Matthew G. Vander Heiden, M.D., Ph.D. [Harvard Medical School, 77 Avenue Louis Pasteur, Boston, MA 02115]
We have identified a series of activators of the M2 isoform of human pyruvate kinase. The assay described here examines the cytotoxicity of these compounds by measuring the total ATP content of Hela cells after 24 hrs of exposure to compound.
500 Hela cells/ 4ul in media (DMEM with high glucose, 10% FBS, 1x Pen Strep, 1x NEAA) were dispensed into a white solid 1536-microwell plate with a Thermo Multidrop. The plates were incubated at 37 degrees Celsius for 24 hours. The cells were then treated with compounds using the Kalypsys pin tool, delivering 23 nl of test compounds and the control doxorubicin. The plates were then incubated for an additional 24 hours at 37 degrees C after which 4 ul of Promega Cell-Titer Glo was dispensed using the Thermo Multidrop. The plates were incubated at room temperature for 10 min before reading luminescence on the Perkin Elmer ViewLux with images collected with 2x binning and a 5 sec exposure time.

Compound | outcome
Cc1ccc(NS(=O)(=O)c2cccc(C(=O)O)c2)cc1C | inactive
O=C1CCc2cc(S(=O)(=O)Nc3ccc4ncccc4c3)ccc2N1 | inactive
Cc1ccc(NS(=O)(=O)c2cc3c(cc2-c2ccsc2)NC(=O)CO3)cc1C | inactive
COc1cccc(OC2=NS(=O)(=O)c3ccccc32)c1 | inactive
CCNc1cccc(S(=O)(=O)N2CCN(S(=O)(=O)c3ccc4c(c3)OCCO4)CC2)c1 | inactive
Cc1ccc(NS(=O)(=O)c2ccc3ccccc3c2)cc1C | inactive
O=C1CCc2cc(S(=O)(=O)Nc3cccc(F)c3)ccc2N1 | inactive
COc1cccc(Cn2ncc3c4sc(S(C)=O)cc4n(C)c3c2=O)c1 (stereo not given) | inactive
Cc1ccc(N2C(=O)c3ccccc3C2=O)c(C)c1 | inactive
Cc1ccc(NS(=O)(=O)c2cc3c(cc2/C=C/c2ccccc2)NC(=O)CO3)cc1C | inactive
COc1cc(N2C(=O)c3ccccc3C2=O)c2ncccc2c1 | inactive
Cc1ccc(NS(=O)(=O)c2ccc3c(c2)CCN(C(=O)C(F)(F)F)C3)cc1C | inactive
O=C1CCc2cc([S+](=O)([O-])Nc3ccc(N[S+](=O)([O-])c4ccc5c(c4)CCC(=O)N5)cc3)ccc2N1 | inactive
Nc1cc(S(=O)(=O)N2CCN(S(=O)(=O)c3ccc4c(c3)OCCO4)CC2)ccn1 | inactive
Cc1ccc(NS(=O)(=O)c2ccc3c(c2)CCC(=O)N3)cc1 | inactive
N#Cc1cccc(NS(=O)(=O)c2ccc3c(c2)CCC(=O)N3)c1 | inactive
O=C1CCc2cc(S(=O)(=O)Nc3ccc(Cl)cc3)ccc2N1 | inactive
O=C1CCc2cc(S(=O)(=O)Nc3ccc(Cl)c(Cl)c3)c(F)cc2N1 | inactive
Cc1cc(N2C(=O)c3ccccc3C2=O)no1 | inactive
N#Cc1ccc(NS(=O)(=O)c2ccc3c(c2)CCC(=O)N3)cc1 | inactive

Compound | outcome
Cc1ccc2nc(-c3ccc(C)o3)c(Nc3ccc(Cl)cc3)n2c1 | inactive
Cc1ccc(NS(=O)(=O)c2cc3c(cc2N2CCCCC2)NC(=O)CC3)cc1C | inactive
O=C1CCc2cc(S(=O)(=O)Nc3cccc(Br)c3)ccc2N1 | inactive
CC(=O)Nc1cccc(S(=O)(=O)Nc2ccc(C)c(C)c2)c1 | inactive
Cc1ccc(NS(=O)(=O)c2cc3c(cc2-c2ccccc2)NC(=O)CO3)cc1C | inactive
Cc1ccc(Nc2c(-c3ccc(C)o3)nc3cccc(C)n23)cc1 | inactive
Fc1ccccc1-c1ccc(-c2nc3ccc(Cl)cn3c2Nc2ccc(Cl)cc2)o1 | inactive
O=C1CCc2cc(S(=O)(=O)Nc3ccc4c(c3)CCC4)ccc2N1 | inactive
O=S(=O)(c1ccc2c(c1)OCCO2)N1CCN(S(=O)(=O)c2c(F)cccc2F)CC1 | inactive
Cc1ccc(NS(=O)(=O)c2ccc3c(c2)NC(=O)CO3)cc1C | inactive
Cc1ccc(N[S+](=O)([O-])c2cc3c(cc2CCc2ccccc2)NC(=O)CO3)cc1C | inactive
Cc1ccc(NS(=O)(=O)c2ccc3c(c2)n(C)c(=O)n3C)cc1C | inactive
Cc1cccc(NS(=O)(=O)c2ccc3c(c2)CCC(=O)N3)c1 | inactive
Cc1c(Cl)cccc1NS(=O)(=O)c1cc2c(cc1F)NC(=O)CC2 | inactive
Cc1c(Cl)cccc1NS(=O)(=O)c1cc2c(cc1Cl)CCC(=O)N2 | inactive
Cc1ccc(NS(=O)(=O)c2ccc3[nH]c(=O)[nH]c3c2)cc1C | inactive
Cc1ccc(NC(=O)c2ccc3c(c2)CCC(=O)N3)cc1C | inactive
Cc1ccc(NS(=O)(=O)c2cc3c(cc2Br)NC(=O)CO3)cc1C | inactive
O=C1CCc2cc(S(=O)(=O)Nc3ccc(F)cc3)ccc2N1 | inactive
Cc1ccc(Nc2c(-c3ccc(C)s3)nc3cccc(C)n23)cc1 | inactive
